# In PubChem BioAssay:
# Assay: hepatitis C replication reporter changes, two-sided – Huh7 cells, luciferase reporter, HCV replication inhibitor project, primary screen (AID 1109);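 further: huh7 hepatoma cells harbouring a luciferase neomycin HCV replicon reporter; luciferase luminescence as measure of HCV replicon replication; test concentration not given here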
# Conditions: Huh7 HCV replicon luciferase reporter, 48 h; higher = more signal
row,Compound,z-score
1,C=CCC(OC(C)=O)[C@@H]1[C@@H](N(Cc2cccc3ccccc23)C(=O)c2cccc3ccccc23)c2cc(OCCCO)ccc2N1C(=O)Cc1ccc2ccccc2c1 (stereo partly specified),0.108
2,COc1ccc(C(O)C2C=CC3C(=O)N(C)C(=O)C3N2Nc2ccc([N+](=O)[O-])cc2[N+](=O)[O-])cc1OCc1ccccc1 (stereo unspecified),0.714
3,COCCOC(=O)N1C(=O)[C@@]2(c3cc(C#CCC(C(=O)OC)C(=O)OC)ccc31)[C@H](C(=O)N1CCc3cc(OC)c(OC)cc3C1)[C@H]1C(=O)O[C@H](c3ccccc3)[C@H](c3ccccc3)N1[C@@H]2c1ccc(O)cc1,-0.649
4,C=CCNC(=O)[C@@H]1[C@H]2C(=O)O[C@H](c3ccccc3)[C@H](c3ccccc3)N2[C@H](c2ccc(O)cc2)[C@@]12C(=O)Nc1ccc(C#CC3(O)CCCCCC3)cc12,-0.608
5,COCCOC(=O)N1C(=O)[C@@]2(c3ccccc31)[C@H](C(=O)N1CCCCCCC1)[C@H]1C(=O)O[C@H](c3ccccc3)[C@H](c3ccccc3)N1[C@@H]2c1ccc(O)cc1,-1.06
6,N#Cc1ccc(C(O)C2C=CC3C(=O)NC(=O)C3N2Nc2ccccn2)cc1 (stereo unspecified),-0.676
7,CC(C)C[C@H]1NC(=O)[C@@]23C(=O)N[C@@H](Cc4ccccc4)C2[C@H](C)[C@@]2(C)O[C@H]2C3/C=C/C/C=C\CNC(=O)[C@@H]2CCCN2C1=O (stereo partly specified),-0.0034
8,CCCC[C@@H]1C[C@H]1[C@@H](NC(=O)Cc1ccccc1)c1ccc(Cl)cc1,-1.79
9,NC(=O)N1C(=O)C2C(C1=O)C1C=C(CCCO)C2C(c2ccc(CN3CCCC3)cc2)N1Cc1cccc(OC(F)(F)F)c1 (stereo unspecified),-3.48
10,CCOC(=O)C[C@H]1[C@H](OC(=O)c2ccc(C(=O)c3ccccc3)cc2)[C@@H](NC(=O)c2ccc3ccccc3c2)c2cc(OCCCO)ccc2N1C(=O)c1ccc2ccccc2n1,-0.415
11,O=C1NC(=O)C2C1C=CC(C(O)c1ccc(F)cc1)N2Nc1ccccn1 (stereo unspecified),0.305
12,COc1ccc([Si](C)(C)[C@H]2[C@H](CC(=O)N3Cc4ccccc4C[C@H]3CO)O[C@@]3(C(=O)N(Cc4cccc(N5C(=O)c6cccc7cccc5c67)c4)c4ccccc43)[C@@H]2C)cc1,-4.08
13,COC(=O)[C@@]1(Cc2ccccc2)[C@@H]2[C@@H](CC(=O)[C@H]2CC(=O)C(=O)N(C)C)CN1C(=O)c1ccccc1,-0.96
14,COC(=O)[C@]1(CO)N=C(c2ccc(OCCCO)cc2)O[C@@H]1c1ccccc1CN=[N+]=[N-],0.606
15,CC(C)CNC(=O)[C@@H]1c2ccccc2C(=O)N(C(C)C)[C@H]1c1ccc(CO)cc1,-0.972
16,Cc1c(NC(=O)/C(C#N)=C/c2ccc(Cl)cc2)c(=O)n(-c2ccccc2)n1C,-0.871
17,O=C1c2ccccc2[C@](Cc2ccccc2I)(C(=O)O)[C@H](c2ccc(CO)cc2)N1Cc1ccccc1,-0.837
18,CCC[C@@H]1C=C(C(=O)OCC)[C@H](c2ccccc2)N1S(=O)(=O)c1ccc(C)cc1,-1.84
19,COCCOC(=O)N1C(=O)[C@@]2(c3cc(C#CCC(C(=O)OC)C(=O)OC)ccc31)[C@H](c1ccc(OCCO)cc1)N1[C@H](c3ccccc3)[C@H](c3ccccc3)OC(=O)[C@H]1[C@@H]2C(=O)N1CCCCCCC1,-0.735
20,CCOC(=O)C[C@H]1[C@H](OC(=O)c2ccc(-c3ccccc3)cc2)[C@@H](NC(=O)CC(C)C)c2cc(OCCCO)ccc2N1C(=O)Cc1ccc(OC)cc1,-1.84
21,COCCOC(=O)N1C(=O)[C@@]2(c3cc(C#CCC(C(=O)OC)C(=O)OC)ccc31)[C@H](C(N)=O)[C@H]1C(=O)O[C@H](c3ccccc3)[C@H](c3ccccc3)N1[C@@H]2c1ccc(OCCO)cc1,-1.88
22,C=CCC(OC(C)=O)[C@@H]1[C@@H](N(Cc2ccc(-c3cccc(C(F)(F)F)c3)o2)C(=O)c2cccc3ccccc23)c2cc(OCCCO)ccc2N1C(=O)c1ccc2ccccc2c1 (stereo partly specified),0.0329
23,COC(=O)[C@@]1(Cc2ccccc2)[C@H]2c3cc(C(=O)N4CCCC4)n(Cc4ccc(C(F)(F)F)nc4)c3C[C@H]2CN1C(=O)c1ccccc1,-2.59
24,C=CC[C@@]1(C(=O)O)N=C(c2ccc(OCCCO)cc2)O[C@@H]1c1ccccc1CN=[N+]=[N-],-1.99
25,COc1ccc([Si](C)(C)[C@H]2[C@H](CCn3cc([C@H](O)c4ccccc4)nn3)O[C@@]3(C(=O)N(C)c4c(Br)cc(C)cc43)[C@@H]2C)cc1,-4.19
26,CC1(C)OC[C@@]23C=C(Br)[C@@H](C[C@H]12)[C@@]1(CO1)C3=O,-1.33
